“And” between values parts separate entries of the source, which are not always exact repeats. Identical values can stand only once. A number with no mark means an inactive call. Records with an inconclusive call do not appear. The source made the active and inactive calls. Unless noted, calls follow the shape of the dose curve; as a rule, active = well fitted curve in either direction with a large enough effect (not every such curve was filed as active); inconclusive = small, poorly fitted or top-dose-only effect, or another doubt; inactive = flat fitted curve, though single readings scatter.
Experiments:
[1] = AP1 Signaling Pathway (AID 357); conditions: ME-180 AP-1-bla reporter, EGF-induced, beta-lactamase ratio, 5 h; series mostly up to 17.2 µM; also: % is scaled to controls: 0 for no effect and ±100 for the full control effect
Method in brief: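 ME-180 cells with beta-lactamase reporter under AP-1 response element, stimulated with EC50 EGF; compounds tested in titration series, 5 h at 37 °C. CCF4 substrate added 2.5 h at room temperature; 460/530 nm emission ratio gave %activity and AC50.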

[2] = molecular target: Cytochrome P450 1A2 (Homo sapiens) (UniProt P05177); test: p450-cyp1a2 (AID 410; calls by dose curve; also: potency is read from the fitted curve at half-maximal effect); conditions: recombinant CYP1A2, luciferin-ME demethylation, luminescence; series mostly up to 57 µM
Method in brief: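 20nM CYP1A2 with 100uM Luciferin-ME (at Km) in 100mM KPO4; compound preincubated 10 min, NADPH regeneration added, 60 min at room temperature. Luciferin quantified by luminescence after detection reagent; normalized to 57 uM furafylline.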

[3] = Cell Viability - BJ (AID 421; calls by dose curve;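 also: potency is read from the fitted curve at half-maximal effect; cells exposed to compound for 40 hours at 37 °C before readout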); conditions: BJ fibroblast viability, qHTS
Method in brief: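 Quantitative HTS: ATP depletion in BJ cells after 40 hr compound exposure in complete culture medium, detected with CellTiter-Glo; AC50 from standard Hill fits.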

[4] = Cell Viability - HepG2 (AID 433; calls by dose curve;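 also: potency is read from the fitted curve at half-maximal effect; cells exposed to compound for 40 hours; potency for ATP loss meaning cytotoxicity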); conditions: qHTS
Method in brief: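 HepG2 cells, 1500 per well, treated 40 hr at 37 °C in complete medium; viability from intracellular ATP by CellTiter-Glo luminescence. Normalized to DMSO and 100 uM tamoxifen; AC50 from Hill fit of qHTS concentration-response.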

[5] = Cell Viability - MRC5 (AID 434; calls by dose curve;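 also: potency is read from the fitted curve at half-maximal effect; cells exposed to compound for 40 hours at 37 °C; potency reflects cytotoxicity seen as loss of intracellular ATP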); conditions: MRC5 lung fibroblast viability, qHTS
Method in brief: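 MRC5 normal human lung fibroblasts (1500/well) were treated with compounds for 40 hr at 37 °C in complete medium, and viable cells were measured as intracellular ATP by CellTiter-Glo luminescence. AC50 came from Hill fits, normalized to DMSO and 100 uM tamoxifen.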

[6] = NFAT Signaling Pathway (AID 444); conditions: Jurkat NFAT-bla M1, carbachol, beta-lactamase ratio, 5 h; series mostly up to 17.2 µM;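 also: carbachol stimulus at about its EC50 of 1 µM final; % is scaled to controls: 0 for no effect and ±100 for the full control effect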
Method in brief: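 Jurkat cells carrying an NFAT-driven β-lactamase reporter and co-transfected muscarinic M1 receptor were treated with compound plus carbachol (1 uM final, an EC50 level) for 5 h at 37 °C. CCF4 loading followed for 1 h at RT; 460/530 nm ratio gave %activity.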

[7] = Stat Signaling Pathway (AID 446); conditions: ME-180 (cervical carcinoma) SIE beta-lactamase reporter, IL-6 stimulated, 5 h;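 also: ME-180 cervical cancer cells given 40 pM IL-6 alongside compound; SIE-controlled beta-lactamase reporter measured as 460/530 nm FRET emission ratio; % is scaled to controls: 0 for no effect and ±100 for the full control effect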
Method in brief: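 IL-6/STAT signaling read in ME-180 cells via an SIE beta-lactamase reporter. Stimulus was 40 pM IL-6 (its AC50) for 5 hrs, so both activation and inhibition register.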

[8] = molecular target: Glucocorticoid receptor (Homo sapiens) (UniProt P04150); test: GR-GFP Redistribution (AID 450;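 active = compounds whose dose series gives a full or clear partial fitted curve of increased nuclear translocation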; also: potency is read from the fitted curve at half-maximal effect); conditions: U2OS GR-GFP nuclear translocation, laser cytometry, 2 h
[9] = molecular target: Glucocorticoid receptor (Homo sapiens) (UniProt P04150); test: GR-EFC Redistribution (AID 451; calls by dose curve; also: potency is read from the fitted curve at half-maximal effect); conditions: CHO-K1 GR-EFC translocation, beta-gal luminescence, 2 h
Method in brief: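 CHO-K1 cells stably expressing nuclear-localized β-gal enzyme acceptor and GR fused C-terminally to the enzyme donor fragment; ligand-driven nuclear translocation restores β-gal by complementation. Compounds titrated up to 46 uM final, 2 h at 37 °C; luminescence read.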

[10] = molecular target: Lysosomal acid glucosylceramidase (Homo sapiens) (UniProt P04062); test: Glucocerebrosidase-p2 (AID 348; in the data active = potency below about 10 µM; also: potency is read from the fitted curve at half-maximal effect); conditions: purified GBA, blue fluorogenic substrate, 40 min
Method in brief: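 Compounds titrated from 0.6 nM upwards against 0.2 nM enzyme in pH 5.9 citric acid/KH2PO4, taurocholate, tween-20; blue fluorogenic substrate 80 uM, 40 min room temperature, stopped and read Ex 365/Em 440 for AC50.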

Chain of Cytochrome P450 1A2 (Homo sapiens) (P05177 whole entry, looked up): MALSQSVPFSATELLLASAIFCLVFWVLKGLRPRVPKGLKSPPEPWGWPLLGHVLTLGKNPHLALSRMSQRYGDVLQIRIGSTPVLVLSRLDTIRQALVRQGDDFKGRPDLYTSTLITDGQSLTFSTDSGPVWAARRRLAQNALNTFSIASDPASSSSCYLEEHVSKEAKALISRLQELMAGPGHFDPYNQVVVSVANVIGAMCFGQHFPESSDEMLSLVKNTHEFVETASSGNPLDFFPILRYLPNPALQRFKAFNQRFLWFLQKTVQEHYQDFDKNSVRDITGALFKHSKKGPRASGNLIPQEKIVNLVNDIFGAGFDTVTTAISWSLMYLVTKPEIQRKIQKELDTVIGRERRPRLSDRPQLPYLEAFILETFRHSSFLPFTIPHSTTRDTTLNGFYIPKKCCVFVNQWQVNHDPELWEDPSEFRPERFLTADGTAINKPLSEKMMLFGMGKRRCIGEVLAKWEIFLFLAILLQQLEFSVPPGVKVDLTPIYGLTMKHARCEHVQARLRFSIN
Chain of Glucocorticoid receptor (Homo sapiens) (P04150 whole entry, looked up, the tested form may be a part): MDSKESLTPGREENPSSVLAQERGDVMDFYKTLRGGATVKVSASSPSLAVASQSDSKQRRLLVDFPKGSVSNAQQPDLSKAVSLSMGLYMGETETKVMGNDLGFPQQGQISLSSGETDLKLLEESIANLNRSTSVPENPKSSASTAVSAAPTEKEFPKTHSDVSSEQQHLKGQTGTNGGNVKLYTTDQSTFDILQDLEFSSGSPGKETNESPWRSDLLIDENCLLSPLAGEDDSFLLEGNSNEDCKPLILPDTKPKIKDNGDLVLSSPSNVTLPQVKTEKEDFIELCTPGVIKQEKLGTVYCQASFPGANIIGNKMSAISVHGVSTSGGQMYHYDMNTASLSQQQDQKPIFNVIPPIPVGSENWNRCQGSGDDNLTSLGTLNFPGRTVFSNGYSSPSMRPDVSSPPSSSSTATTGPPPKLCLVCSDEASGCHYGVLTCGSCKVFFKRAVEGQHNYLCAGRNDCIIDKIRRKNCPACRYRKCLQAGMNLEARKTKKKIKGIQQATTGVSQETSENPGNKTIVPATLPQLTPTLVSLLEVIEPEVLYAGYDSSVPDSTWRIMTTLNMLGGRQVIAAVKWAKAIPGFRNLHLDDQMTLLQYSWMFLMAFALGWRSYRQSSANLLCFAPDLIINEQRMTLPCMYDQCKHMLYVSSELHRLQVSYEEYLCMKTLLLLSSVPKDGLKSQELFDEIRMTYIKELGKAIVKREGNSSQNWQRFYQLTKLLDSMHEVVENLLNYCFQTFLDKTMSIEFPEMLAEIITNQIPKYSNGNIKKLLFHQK
Chain of Lysosomal acid glucosylceramidase (Homo sapiens) (P04062 whole entry, looked up): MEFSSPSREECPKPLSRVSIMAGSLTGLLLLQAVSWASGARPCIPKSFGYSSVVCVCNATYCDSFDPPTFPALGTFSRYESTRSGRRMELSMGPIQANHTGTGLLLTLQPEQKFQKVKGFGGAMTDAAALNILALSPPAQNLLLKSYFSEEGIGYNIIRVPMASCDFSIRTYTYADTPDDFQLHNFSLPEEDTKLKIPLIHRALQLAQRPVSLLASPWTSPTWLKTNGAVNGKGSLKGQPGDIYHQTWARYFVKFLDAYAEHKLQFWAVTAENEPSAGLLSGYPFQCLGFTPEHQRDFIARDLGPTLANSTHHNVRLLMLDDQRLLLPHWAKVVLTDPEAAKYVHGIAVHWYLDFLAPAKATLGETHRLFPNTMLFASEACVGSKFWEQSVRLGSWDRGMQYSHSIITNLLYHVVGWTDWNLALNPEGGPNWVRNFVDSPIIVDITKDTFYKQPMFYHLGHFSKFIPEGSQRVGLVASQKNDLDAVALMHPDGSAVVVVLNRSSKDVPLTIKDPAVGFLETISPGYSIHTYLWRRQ

Row | SMILES | outcome [1] | Potency [2] | Potency [3] | Potency [4] | Potency [5] | outcome [6] | activity, negative = inhibition ([7]; at 17.2 µM (top of the series)) | activity, negative = inhibition ([7]; at 38 µM (top of the series)) | Potency [8] | Potency [9] | Potency [10] | activity, negative = inhibition ([7]; at 7.69 µM (top of the series))
1 | O=C1NC(=O)C(c2ccccc2)(c2ccccc2)N1 | inactive | inactive | > 92 µM | > 92 µM | > 92 µM | inactive | -0.146% | -3.08% | > 46 µM and > 20.6 µM | > 46 µM | – | –
2 | C[C@@H](O)[C@H]1C(=O)N2C(C(=O)O)=C(S[C@@H]3CN[C@H](C(=O)N(C)C)C3)[C@H](C)[C@H]12 | inactive | inactive | – | – | – | inactive | -18.6% | – | > 20.6 µM | > 20.6 µM | – | –
3 | CCCNC(=O)NS(=O)(=O)c1ccc(Cl)cc1 | inactive | inactive | > 92 µM | > 92 µM | > 92 µM | inactive | -8.89% and -0.985% | -1.14% | > 46 µM and > 20.6 µM | > 46 µM and > 20.6 µM | – | –
4 | CCN(CC)C(=O)c1ccc(O)c(OC)c1 | inactive | 12.6 µM (active) | – | – | – | inactive | 4.07% and -1.09% | -11.7% | > 46 µM and > 20.6 µM | > 46 µM and > 20.6 µM | – | –
5 | CCN(CC)CCNC(=O)c1ccc(N)cc1 | inactive | – | – | – | – | inactive | 5.34% and 0.638% | 3.95% | – | – | – | –
6 | COc1ccc(-c2coc3cc(O)cc(O)c3c2=O)cc1 | inactive | 3.98 µM (active) | – | – | – | inactive | 5.25% | – | > 46 µM and > 20.6 µM | > 46 µM | – | –
7 | NC(N)=Nc1nc(CSCC/C(N)=N/S(N)(=O)=O)cs1 | inactive | – | – | – | – | inactive | 12% and 11.5% | 1.63% | > 46 µM and > 20.6 µM | > 46 µM and > 20.6 µM | – | –
8 | COCCCCC(=NOCCN)c1ccc(C(F)(F)F)cc1 | inactive | 158 nM (active) and 39.8 nM (active) and 15.8 nM (active) | – | – | – | inactive | -3.51% | -10.7% | > 46 µM and > 20.6 µM | > 46 µM and > 20.6 µM | – | –
9 | NCCS | inactive | inactive | – | – | – | inactive | – | -9.49% | – | – | – | –
10 | CCCCC1C(=O)N(c2ccccc2)N(c2ccccc2)C1=O | inactive | inactive | > 92 µM | > 92 µM | > 92 µM | inactive | -15.3% | -22.4% | > 46 µM and > 20.6 µM | > 46 µM | – | –
11 | C[N+](C)(C)CCCCCC[N+](C)(C)C | inactive | inactive | – | – | – | inactive | 8.45% | 9.91% | – | – | – | –
12 | COc1ccccc1N1CCN(CCCNc2cc(=O)n(C)c(=O)n2C)CC1 | inactive | inactive | – | – | – | inactive | -0.455% | 1.93% | – | – | – | –
13 | Clc1ccc(Cn2c(CN3CCCC3)nc3ccccc32)cc1 | inactive | 10 µM (active) and 3.98 µM (active) | – | – | – | inactive | -8.1% and 3.26% | 0.465% | > 46 µM and > 20.6 µM | > 46 µM and > 20.6 µM | – | –
14 | O=C(O)CCc1nc(-c2ccccc2)c(-c2ccccc2)o1 | inactive | – | – | – | – | inactive | -0.803% | -12.8% | > 46 µM and > 20.6 µM | > 46 µM and > 20.6 µM and > 9.22 µM | > 11.4 µM | 5.68%
15 | O=c1c(-c2ccc(O)cc2)coc2cc(O)ccc12 | inactive | 15.8 µM (active) | > 92 µM | > 92 µM | > 92 µM | inactive | – | -22% | > 46 µM | > 46 µM | – | –
16 | O=C(O)c1cc(O)c2c(c1)C(=O)c1cccc(O)c1C2=O | inactive | – | > 92 µM | – | > 92 µM | inactive | 11.9% | – | > 20.6 µM | – | – | –
17 | CCN(CC)CCOC(=O)c1ccc(N)cc1 | inactive | inactive | – | – | – | – | 13% | -13.6% | – | – | – | –
18 | O=C1NCC2(CCN(CCc3ccccc3)CC2)O1 | inactive | inactive | – | – | – | inactive | 8.61% | 4.62% | > 46 µM and > 20.6 µM | > 46 µM and > 20.6 µM | – | –
19 | c1cc(-c2sc(-c3ccncc3)c(-c3ccncc3)c2-c2ccncc2)ccn1 | inactive | 3.16 µM (active) | – | – | – | inactive | – | – | > 46 µM | > 9.22 µM | > 11.4 µM | 7.72%
20 | CC(=O)c1ccc(S(=O)(=O)NC(=O)NC2CCCCC2)cc1 | inactive | inactive | > 92 µM | > 92 µM | > 92 µM | inactive | -1.46% | -26.2% | > 46 µM and > 20.6 µM | > 46 µM and > 20.6 µM | – | –
21 | CCN1CCC[C@H]1CNC(=O)c1cc(S(N)(=O)=O)ccc1OC | inactive | inactive | – | – | – | inactive | 8.96% | – | > 20.6 µM and > 46 µM | > 20.6 µM and > 46 µM | – | –
22 | CC(=O)CCCCn1c(=O)c2c(ncn2C)n(C)c1=O | inactive | 31.6 µM (active) and 12.6 µM (active) | – | – | – | inactive | -10.5% | 9.49% | > 46 µM and > 20.6 µM | > 46 µM and > 20.6 µM | – | –
23 | CC(C)OC(=O)C(C)(C)Oc1ccc(C(=O)c2ccc(Cl)cc2)cc1 | inactive | 12.6 µM (active) and 5.01 µM (active) | – | – | – | – | – | – | > 46 µM and > 20.6 µM | > 46 µM and > 20.6 µM | – | –
24 | CC/C(=C(\c1ccccc1)c1ccc(OCCN(C)C)cc1)c1ccccc1 | inactive | – | – | 46.2 µM (active) | 60.3 µM (active) | inactive | 14.2% | 2.62% | > 46 µM and > 20.6 µM | > 46 µM and > 20.6 µM | – | –
25 | C[N+](C)(C)CC(=O)O | inactive | inactive | – | – | – | inactive | – | -8.86% | – | – | – | –

— PubChem BioAssay (NCATS)
